Shiga inhibitor: inhibitors of Shiga toxin in Vero cells; AID 2315; Vero cells, Shiga toxin protein synthesis inhibition reporter; actives 9.2% (n = 290,000); inhibition, % at 38.7 µM; in the data active = inhibition mostly above about 28%, no sharp cut-off; inactive = mostly below about 43%
Giardia FBPA inh: blocks Giardia fructose-bisphosphate aldolase activity; A8B2U2; purified Giardia FBPA; Potency, µM (top dose mostly 59.6 µM), actives largely listed as inhibitors; actives 0.71% (n = 290,000); AID 2451; also: nearly all actives have a fitted effect of over 55% in size
Target sequence (A8B2U2 whole entry, looked up): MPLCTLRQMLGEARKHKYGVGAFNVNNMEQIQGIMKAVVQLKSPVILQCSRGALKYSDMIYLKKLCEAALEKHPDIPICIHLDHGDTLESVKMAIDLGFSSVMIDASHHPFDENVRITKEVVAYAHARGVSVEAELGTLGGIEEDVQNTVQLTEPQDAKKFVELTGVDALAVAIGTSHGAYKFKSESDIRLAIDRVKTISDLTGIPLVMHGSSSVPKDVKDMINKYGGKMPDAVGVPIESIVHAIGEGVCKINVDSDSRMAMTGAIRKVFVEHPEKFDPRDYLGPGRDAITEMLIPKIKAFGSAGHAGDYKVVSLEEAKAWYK
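40 nM FBPA preincubated 10 min at RT with compound (up to 57.5 uM final), then substrate plus GAPDH/TPI/NAD/arsenate coupling and diaphorase/resazurin added. Fluorescence read after 20 min at RT, 525/598 nm.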
LmPK inhibitor: LmPK (Leishmania mexicana) enzyme inhibition. Q27686. purified LmPK, Kinase-Glo ATP luminescence, 1 h. Potency, µM (doses to about 57.5 µM), usual class: inhibitors. actives 0.37% (n = 290,000). AID 1721
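0.1 nM LmPK, 0.5 mM PEP, 0.1 mM ADP; 50 mM imidazole pH 7.2, 7 mM MgCl2, 50 mM KCl; 1 h RT. Kinase-Glo luminescence readout, normalized to no-enzyme (full inhibition) and uninhibited wells.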
Tb PYK inh: inhibitors of Trypanosoma brucei pyruvate kinase | AID 624173 | actives 0.12% (n = 410,000) | TbPYK enzyme, Kinase-Glo Plus ATP luminescence, 45 min | Q57TT1 | Potency, µM (series often up to 76.8 µM), most hits filed as inhibitors; also: nearly all actives have a fitted effect of over 50% in size
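TbPYK + substrate in 50 mM TEA pH 7.2, 100 mM KCl, 10 mM MgCl2, 0.05% BSA, 0.01% Tween-20; cpd pinned; ADP 130 uM final; 45 min RT; Kinase-Glo Plus 10 min; luminescence endpoint.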
CHX counter: affects cycloheximide protein synthesis inhibition readout, counter-screen; cell reporter, cycloheximide protein synthesis inhibition counterscreen; max response, %; actives 12% (n = 300,000); AID 2314; in the data active = max response mostly above about 13%, no sharp cut-off; inactive = mostly below about 14%; also: read at 38.3 µM for the half of the compounds with a filed dose
RE007 growth inh: less growth of the S. pombe RE007 Vpr strain; S. pombe RE007 Vpr strain, BacTiter-Glo ATP luminescence, 24 h; Potency, µM (doses to about 92.2 µM), most hits filed as inhibitors; actives 0.21% (n = 360,000); active = well fitted falling curve with a large enough effect; inconclusive = small, poorly fitted or top-dose-only effect; inactive = no such curve, though single readings can be large or run the other way; also: nearly all actives have a fitted effect of over 50% in size
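Fission yeast strain RE007, carrying one chromosomally integrated HIV-1 vpr copy, was seeded at OD 0.01 in PMG+AL medium with 23 nL pinned compound. After 24 h at 30 °C and 99% humidity, viability was read by BacTiter-Glo luminescence.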
Each line names hits and unclear results; the compound was inactive in the other large screens. The sample as a whole holds a higher share of hits than the screen did. Unless noted, calls follow the shape of the dose curve; as a rule, active = well fitted curve in the direction sought with a large enough effect; inconclusive = small, poorly fitted or top-dose-only effect, or another doubt; inactive = no such curve, though single readings can be large; an effect the other way counts as inactive or inconclusive.

O=C(Nc1cccc2nsnc12)c1ccc2c(c1)OCO2	Shiga inhibitor 52, LmPK inhibitor inconclusive, RE007 growth inh inconclusive
N#Cc1ccc(Nc2nc(-c3ccccc3)cs2)cc1	RE007 growth inh inconclusive (no result: Shiga inhibitor, Giardia FBPA inh, LmPK inhibitor, CHX counter)
COc1ccccc1CN1CC(C(=O)NCCC2=CCCCC2)CCC1=O (stereo not drawn)	none (no result: Giardia FBPA inh)
COc1ccccc1-c1cn(CC[C@H]2CC[C@@H](NS(=O)(=O)c3ccccc3C)[C@@H](CO)O2)nn1	none (no result: Shiga inhibitor, Giardia FBPA inh, LmPK inhibitor, Tb PYK inh, CHX counter)
CC(C)(C)c1ccc(S(=O)(=O)CCc2ccccn2)cc1	Shiga inhibitor 54, CHX counter 27
O=C(c1ccc([N+](=O)[O-])cc1Cl)N1CCN(c2ccccn2)CC1	none
O=C(NNC1CC(=O)N(c2ccc(Br)cc2)C1=O)c1cccs1 (stereo not drawn)	Shiga inhibitor 35
Cc1ccnc(NCc2ccccc2O)c1	CHX counter 14 (no result: Shiga inhibitor)
CC(=O)Nc1ccc(C(=O)c2ccccc2)cc1	CHX counter 16
O=C(O)c1cc(NC(=O)C2CCCO2)cc(C(=O)O)c1 (stereo not drawn)	none
CCOC(=O)C1(CCc2ccccc2)CCN(C(=O)c2cnc(C)cn2)CC1	Shiga inhibitor 83, CHX counter 29
CC(=O)Nc1ccc(S(=O)(=O)c2cc(O)ccc2O)cc1	none
Cc1ccc(NS(=O)(=O)c2ccc(C(=O)N3CCCCCCC3)cc2)cc1	Shiga inhibitor 99, CHX counter 41 (no result: Giardia FBPA inh)
CC(=O)Nc1ccc(-c2csc(Nc3ccc(S(N)(=O)=O)cc3)n2)cc1	none
Brc1ccc(OCCOCCOc2cccc3cccnc23)cc1	none (no result: Shiga inhibitor, Giardia FBPA inh, LmPK inhibitor, CHX counter)
CCOC(=O)c1ccc(NC(=O)c2ccco2)cc1	Shiga inhibitor 107, CHX counter 42, RE007 growth inh inconclusive
O=C(NC1CC1)c1cc2cc(Br)ccc2s1	Shiga inhibitor 51, CHX counter 38
Cc1ccccc1-c1ncc(CN2CCN(C3CCCC3)C(CCO)C2)cn1 (stereo not drawn)	none
N#Cc1ccccc1NC(=O)Nc1cccc(Cl)c1	none
Cc1ccc(OCCNC(=O)c2cc(=O)[nH]c3ccccc23)cc1	none
CCOC(=O)N1CCN(C(=O)CNC(=O)c2nn(-c3ccc(OC)cc3OC)c(=O)c3ccccc23)CC1	Shiga inhibitor 31, CHX counter 25
c1ccc(-c2nc(-c3ccncc3)no2)cc1	Shiga inhibitor 148.1, LmPK inhibitor 14.1µM, CHX counter 69.6
O=C(Cc1ccc(-c2ccccc2)cc1)Nc1ncccc1O	Shiga inhibitor 80, CHX counter 37, RE007 growth inh inconclusive
Cc1ccccc1NC(=O)c1sc(NC(=O)C2CC2)nc1C	CHX counter 11
CCOc1cc(/C=C2/SC(=S)N(CC3CCCO3)C2=O)ccc1O (stereo not drawn)	none
Clc1cccc(/C=N/Nc2nc(Cl)nc3ccccc23)c1	Shiga inhibitor 122, CHX counter 48
CN(C)/C=N/C(=S)Nc1cc(Cl)cc(Cl)c1	none
COCCn1c(SCC(=O)Nc2sccc2C(N)=O)nc2cc(Cl)ccc2c1=O	none
O=C(COC(=O)/C=C/c1cccc(F)c1)Nc1ccc(Cl)cn1	none
O=C(COc1ccc(F)cc1)N1CCc2ccccc2C1	CHX counter 32.4
Cn1c(=O)c2c(SCC(=O)NCc3ccco3)nc(-c3ccccc3)nc2n(C)c1=O	none (no result: Shiga inhibitor, Giardia FBPA inh, LmPK inhibitor, CHX counter, RE007 growth inh)
COc1ccc(NC(=O)O/N=C/c2c(C)nn(C(C)(C)C)c2C)cc1	CHX counter 28.9
CCOc1ccc(C2C(C#N)=C(N)Oc3cc(C)n(CCN4CCOCC4)c(=O)c32)cc1OCC (stereo not drawn)	none
CCOC(=O)C1(CCCc2ccccc2)CCN(C(=O)CCn2cnnn2)CC1	none
COc1ccc(-c2nnc(Nc3ccc(CC(N)=O)cc3)c3ccccc23)cc1	none
O=C(N/N=C/c1ccsc1)c1cc2ccccc2o1	Shiga inhibitor 41, CHX counter 62
CC(=O)NC(c1ccccc1)c1nc(-c2cc3ccccc3o2)cs1 (stereo not drawn)	none (no result: Shiga inhibitor, Giardia FBPA inh, LmPK inhibitor, CHX counter)
Clc1ccc(OCCCc2nc(-c3ccncc3)no2)c(Cl)c1	none
CC(C)CC(=O)Nc1ccc(Oc2ccc(NC(=O)CC(C)C)cc2)cc1	none

Screens as filed in PubChem.
